Measured values taken from PubChem BioAssay (Tox21).
Records with an inconclusive call do not appear. The source made the active and inactive calls. Unless noted, the call rests on the fitted dose curve.

Legend:
[1] = Nuclear factor erythroid 2-related factor 2/antioxidant responsive element (Nrf2/ARE) small molecule agonists: qHTS cell viability counter screen in human keratinocytes (AID 1919968; active means well fitted curve in the direction sought with a large enough effect in the repeat runs; an effect the other way counts as inactive or inconclusive; further: nearly all actives have a fitted effect of over 55% in size)
In short: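 Viability counter-screen: KeratinoSens reporter cells, DMSO-delivered compounds, 23 h at 37 C, CellTiter-Fluor fluorescence.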

[2] = Nuclear factor erythroid 2-related factor 2/antioxidant responsive element (Nrf2/ARE) small molecule agonists: luciferase reporter gene qHTS assay in human keratinocytes (AID 1919969); further: nearly all actives have a fitted effect of over 35% in size
[3] = target: Gonadotropin-releasing hormone receptor (Homo sapiens) (UniProt P30968); test: Human gonadotropin-releasing hormone receptor (GnRHR) small molecule agonists, calcium flux assay in GnRHR-HEK293 cells (AID 1920063); further: nearly all actives have a fitted effect of over 35% in size
Sequence of Gonadotropin-releasing hormone receptor (Homo sapiens) (P30968 whole entry, looked up): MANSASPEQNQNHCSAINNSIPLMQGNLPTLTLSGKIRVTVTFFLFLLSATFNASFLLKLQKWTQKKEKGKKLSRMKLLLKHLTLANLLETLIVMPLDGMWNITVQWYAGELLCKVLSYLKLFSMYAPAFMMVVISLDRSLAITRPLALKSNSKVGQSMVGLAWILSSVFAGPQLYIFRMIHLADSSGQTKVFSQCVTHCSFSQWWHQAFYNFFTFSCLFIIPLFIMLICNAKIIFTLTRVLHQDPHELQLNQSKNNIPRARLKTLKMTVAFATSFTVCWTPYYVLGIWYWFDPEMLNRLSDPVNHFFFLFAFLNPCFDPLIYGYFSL
In short: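 Tox21-format agonist screen using human GnRHR-expressing HEK293 cells and a fluorescent calcium dye; kinetic 3-min fluorescence reading after compound addition, 15-point concentration series run in triplicate.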

[4] = target: KiSS-1 receptor (Homo sapiens) (UniProt Q969F8); test: Human kisspeptin (KISS1R) small molecule agonists, calcium flux assay in KISS1R-HEK293 cells (AID 1920064; active means well fitted curve in the direction sought with a large enough effect in the repeat runs; an effect the other way counts as inactive or inconclusive)
Sequence of KiSS-1 receptor (Homo sapiens) (Q969F8 whole entry, looked up): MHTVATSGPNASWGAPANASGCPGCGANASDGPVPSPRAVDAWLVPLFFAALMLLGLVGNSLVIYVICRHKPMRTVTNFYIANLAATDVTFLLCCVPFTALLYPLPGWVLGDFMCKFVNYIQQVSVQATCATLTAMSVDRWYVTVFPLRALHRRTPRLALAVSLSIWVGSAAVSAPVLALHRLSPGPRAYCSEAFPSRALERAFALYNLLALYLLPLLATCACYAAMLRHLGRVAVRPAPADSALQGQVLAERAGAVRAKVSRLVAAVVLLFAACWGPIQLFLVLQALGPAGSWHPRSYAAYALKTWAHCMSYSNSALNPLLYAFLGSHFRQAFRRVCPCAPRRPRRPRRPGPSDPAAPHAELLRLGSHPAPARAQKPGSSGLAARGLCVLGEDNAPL
In short: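 Intracellular calcium mobilization in KISS1R-HEK293 cells was recorded by fluorescence (Ex/Em 480/540) for 3 min following compound addition to cells pre-loaded 1 h with calcium dye.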

[5] = G protein-coupled receptor (GPCR) small molecule agonists, calcium flux assay: HEK293 wild type cell line counter screen (AID 1920065)
In short: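 In this agonist-mode screen, ATP is the positive control and DMSO the vehicle. Cells grow 18 h before a 1 h dye incubation at 37 C; signal is taken at Ex/Em 480/540 over 3 min.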

[6] = p53 small molecule agonists, cell-based qHTS assay with human liver microsomes (AID 1963577);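 further: p53 response element beta-lactamase reporter cells with liver microsomes plus NADPH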
In short: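 16 h, 37 C exposure of p53RE-bla cells to compounds with human liver microsomes and NADPH (0.5 mg/mL final each); detection via LiveBLAzer mixture, 2 h dark at room temperature.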

[7] = p53 small molecule agonists, cell-based qHTS assay with rat liver microsomes (AID 1963578)
In short: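 With rat liver microsomes and NADPH present (0.5 mg/mL final each), p53RE-bla cells are treated with compound for 16 h at 37 C. LiveBLAzer detection mixture is then applied for 2 h at room temperature in the dark.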

[8] = p53 small molecule agonists, cell-based qHTS assay with human liver microsomes: qHTS cell viability counter screen (AID 1963579); further: nearly all actives have a fitted effect of over 45% in size
In short: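 In this multiplexed counter screen, the reporter plates were subsequently treated with CellTiter-Glo so that cell viability, reflected by luminescence, could be recorded for p53RE-bla cells dosed 16 h with compounds under microsomal activation (HLM and NADPH).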

[9] = p53 small molecule agonists, cell-based qHTS assay with rat liver microsomes: qHTS cell viability counter screen (AID 1963580); further: nearly all actives have a fitted effect of over 45% in size
In short: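 Viability is assessed in parallel with the p53 reporter read: HCT-116 p53RE-bla cells receive compounds plus rat microsomes and NADPH (0.5 mg/mL final apiece), incubate 16 h at 37 C, and then CellTiter-Glo luminescence is recorded.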

[10] = p53 small molecule agonists, cell-based qHTS assay: qHTS cell viability counter screen (AID 1963581); further: nearly all actives have a fitted effect of over 45% in size
In short: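 Compounds are pinned onto HCT-116 p53RE-bla cells and left 16 h at 37 C. Following the reporter FRET read, ATP is quantified by CellTiter-Glo luminescence after 30 min at room temperature.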

[11] = p53 small molecule agonists, cell-based qHTS assay (AID 1963582; active means well fitted activation curve with a large enough effect in the signal ratio in the repeat runs, not every such curve was filed as active; the % refers to the signal ratio)
In short: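 Agonist activity was scored from beta-lactamase FRET fluorescence in p53RE-bla cells treated 16 h at 37 C with compounds in DMSO, substrate incubation being 2 h at room temperature.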

[12] = target: 5-hydroxytryptamine receptor 2A (Homo sapiens) (UniProt P28223); test: 5-hydroxytryptamine receptor 2A (HTR2A) small molecule antagonists, cell-based qHTS assay (AID 1963586); further: nearly all actives have a fitted effect of over 45% in size
Sequence of 5-hydroxytryptamine receptor 2A (Homo sapiens) (P28223 whole entry, looked up): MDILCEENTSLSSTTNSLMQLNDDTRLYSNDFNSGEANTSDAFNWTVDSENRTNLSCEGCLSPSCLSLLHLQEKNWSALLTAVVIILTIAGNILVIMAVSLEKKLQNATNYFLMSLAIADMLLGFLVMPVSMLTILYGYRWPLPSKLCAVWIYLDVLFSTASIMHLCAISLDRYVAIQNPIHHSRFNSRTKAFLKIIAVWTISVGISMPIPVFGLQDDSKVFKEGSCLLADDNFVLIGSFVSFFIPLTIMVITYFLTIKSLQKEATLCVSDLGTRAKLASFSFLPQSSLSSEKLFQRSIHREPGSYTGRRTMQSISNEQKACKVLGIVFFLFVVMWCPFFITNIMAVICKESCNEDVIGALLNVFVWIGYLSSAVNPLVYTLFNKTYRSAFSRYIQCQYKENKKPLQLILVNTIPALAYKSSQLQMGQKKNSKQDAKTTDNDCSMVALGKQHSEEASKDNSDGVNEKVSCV
In short: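 Antagonist-mode intracellular calcium assay: DOI (4 nM) added after 5 min compound pre-incubation at room temperature to dye-loaded HTR2A-CHO cells. Fluorescence followed for 3 min, sampled every second.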

[13] = target: 5-hydroxytryptamine receptor 2A (Homo sapiens) (UniProt P28223); test: 5-hydroxytryptamine receptor 2A (HTR2A) small molecule agonists, cell-based qHTS assay (AID 1963587); further: nearly all actives have a fitted effect of over 30% in size
In short: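 CHO cells stably expressing human HTR2A, plated 18 h, loaded with calcium dye 1 h at 37 C. Agonist mode: compounds added and intracellular calcium fluorescence recorded kinetically for 2 min at 1 sec intervals.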

[14] = target: Muscarinic acetylcholine receptor M1 (Homo sapiens) (UniProt P11229); test: Cholinergic receptor muscarinic 1 (CHRM1) small molecule antagonists, cell-based qHTS assay (AID 1963588); further: nearly all actives have a fitted effect of over 40% in size
Sequence of Muscarinic acetylcholine receptor M1 (Homo sapiens) (P11229 whole entry, looked up): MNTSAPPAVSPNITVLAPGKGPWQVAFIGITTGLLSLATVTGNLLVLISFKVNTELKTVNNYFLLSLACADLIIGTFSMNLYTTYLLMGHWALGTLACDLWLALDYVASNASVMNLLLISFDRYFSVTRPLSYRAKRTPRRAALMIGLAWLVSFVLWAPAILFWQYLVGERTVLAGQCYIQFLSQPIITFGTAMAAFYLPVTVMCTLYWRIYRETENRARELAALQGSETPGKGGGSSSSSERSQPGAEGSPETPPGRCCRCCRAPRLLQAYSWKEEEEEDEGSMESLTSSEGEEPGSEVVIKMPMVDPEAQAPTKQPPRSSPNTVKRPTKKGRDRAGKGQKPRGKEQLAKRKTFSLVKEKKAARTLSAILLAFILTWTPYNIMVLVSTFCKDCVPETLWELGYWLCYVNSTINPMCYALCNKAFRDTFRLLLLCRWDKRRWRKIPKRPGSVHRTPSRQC
In short: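 CHRM1-CHO calcium-flux assay, antagonist mode. Cells were seeded 18 h, dye-loaded 1 h at 37 C and given compound for 5 min at RT, then acetylcholine was added at 50nM. FDSS fluorescence was read 3 min; 15 concentrations, three runs.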

[15] = target: Muscarinic acetylcholine receptor M1 (Homo sapiens) (UniProt P11229); test: Cholinergic receptor muscarinic 1 (CHRM1) small molecule agonists, cell-based qHTS assay (AID 1963589); further: nearly all actives have a fitted effect of over 35% in size
In short: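 Stable CHRM1-CHO cells (human receptor) were incubated 18 h, dye-loaded for 1 h at 37 C and exposed to test compounds for agonist activity, with calcium-dependent fluorescence followed kinetically.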

[16] = cAMP Responsive Elements (CRE) small molecule agonists, cell-based qHTS assay (AID 1963590)
In short: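 FRET-based beta-lactamase readout (LiveBLAzer B/G, 2 h RT) quantified CRE activation in HEK 293T CRE-bla cells after 3 h treatment with DMSO-dissolved compounds.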

[17] = cAMP Responsive Elements (CRE) small molecule antagonists, cell-based qHTS assay (AID 1963591; active means well fitted inhibition curve with a large enough effect in the signal ratio in the repeat runs, not every such curve was filed as active; the % refers to the signal ratio)
In short: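 qHTS in CRE-bla HEK 293T cells: compound in DMSO, then 0.25 uM NKH477 (final), 3 h at 37 °C/5% CO2; beta-lactamase FRET read-out after 2 h substrate incubation.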

[18] = target: Beta-2 adrenergic receptor (Homo sapiens) (UniProt P07550); test: Adrenergic beta2 receptor (ADRB2) small molecule antagonists, cell-based qHTS assay (AID 1963592); further: series mostly up to about 92 µM; nearly all actives have a fitted effect of over 50% in size
Sequence of Beta-2 adrenergic receptor (Homo sapiens) (P07550 whole entry, looked up): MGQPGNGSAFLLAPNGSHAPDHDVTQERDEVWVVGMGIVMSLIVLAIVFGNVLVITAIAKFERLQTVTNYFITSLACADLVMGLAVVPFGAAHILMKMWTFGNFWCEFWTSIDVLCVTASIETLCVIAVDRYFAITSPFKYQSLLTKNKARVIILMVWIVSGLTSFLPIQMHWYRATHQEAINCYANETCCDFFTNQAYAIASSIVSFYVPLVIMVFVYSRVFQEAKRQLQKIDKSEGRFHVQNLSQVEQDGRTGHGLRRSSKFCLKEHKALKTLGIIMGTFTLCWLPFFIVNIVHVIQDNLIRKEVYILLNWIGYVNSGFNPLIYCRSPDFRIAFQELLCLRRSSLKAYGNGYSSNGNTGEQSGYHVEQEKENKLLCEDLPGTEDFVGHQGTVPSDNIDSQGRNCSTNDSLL
In short: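 Cells (CHO, stable ADRB2 overexpression) incubated 18-20hr at 37C; compounds added from DMSO; agonist mix (1nM isoproterenol, 100uM IBMX, 25uM Ro-20-1724) added; 0.5hr RT; d2-cAMP and anti-cAMP-cryptate added; 1hr RT; 665/615 nm read.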

[19] = target: D(2) dopamine receptor (Homo sapiens) (UniProt P14416); test: Dopamine D2 receptor (DRD2) small molecule agonists, cell-based qHTS assay (AID 1963594); further: nearly all actives have a fitted effect of over 35% in size
Sequence of D(2) dopamine receptor (Homo sapiens) (P14416 whole entry, looked up): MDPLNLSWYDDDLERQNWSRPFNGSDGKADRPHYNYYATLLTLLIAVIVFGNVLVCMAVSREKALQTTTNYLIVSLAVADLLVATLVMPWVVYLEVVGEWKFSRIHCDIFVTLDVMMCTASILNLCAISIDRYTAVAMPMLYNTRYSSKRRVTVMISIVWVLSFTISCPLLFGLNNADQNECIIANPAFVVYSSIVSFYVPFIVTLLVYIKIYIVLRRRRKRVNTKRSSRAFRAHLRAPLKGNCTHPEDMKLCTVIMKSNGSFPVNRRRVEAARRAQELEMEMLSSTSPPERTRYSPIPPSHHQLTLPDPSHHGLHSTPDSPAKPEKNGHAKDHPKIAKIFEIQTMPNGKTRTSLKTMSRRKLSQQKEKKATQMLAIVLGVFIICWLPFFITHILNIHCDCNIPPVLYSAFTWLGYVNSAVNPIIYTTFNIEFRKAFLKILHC
In short: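 HEK293 cells stably expressing human DRD2, pre-treated with PDE inhibitor Ro20-1724 (0.1 mM final) and compound 10 min at room temperature, then stimulated with NKH477 (200nM […]) for 30 min. cAMP read by HTRF (665/620 nm).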

[20] = target: D(2) dopamine receptor (Homo sapiens) (UniProt P14416); test: Dopamine D2 receptor (DRD2) small molecule antagonists, cell-based qHTS assay (AID 1963595; active means well fitted inhibition curve with a large enough effect in the signal ratio in the repeat runs, with a control signal flat; the % refers to the signal ratio)
In short: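 Antagonist mode in DRD2-HEK293 cells: after compound addition with 0.1 mM Ro20-1724, cells received quinpirole (12 nM) and NKH477 (200 nM) for 30 min at room temperature; HTRF cAMP read after 1 h detection.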
On the % scale 0 is the no-effect control and ±100 the full control effect.

Nc1ccccc1S(=O)(=O)c1ccccc1
inactive: Potency [1] | Potency [2] | Potency [3] | outcome [4] | outcome [5] | Potency [6] | Potency [7] | Potency [8] | Potency [9] | Potency [10] | Potency [11] | Potency [12] | Potency [13] | Potency [14] | Potency [15] | Potency [16] | Potency [17] | Potency [18] | Potency [19] | Potency [20]

CC(C)(C)OC(=O)N1C[C@@H](F)C[C@H]1C(=O)O
inactive: Potency [1] | Potency [2] | Potency [3] | outcome [4] | outcome [5] | Potency [6] | Potency [7] | Potency [8] | Potency [9] | Potency [10] | Potency [11] | Potency [12] | Potency [13] | Potency [14] | Potency [15] | Potency [16] | Potency [17] | Potency [18] | Potency [19]

CCC(C=O)CC
inactive: Potency [1] | Potency [2] | Potency [3] | outcome [4] | outcome [5] | Potency [6] | Potency [7] | Potency [8] | Potency [9] | Potency [10] | Potency [11] | Potency [12] | Potency [13] | Potency [14] | Potency [15] | Potency [16] | Potency [17] | Potency [18] | Potency [19] | Potency [20]

C=CCOc1c(Br)cc(Br)cc1Br
inactive: Potency [1] | Potency [2] | Potency [3] | outcome [4] | outcome [5] | Potency [6] | Potency [7] | Potency [8] | Potency [9] | Potency [10] | Potency [11] | Potency [12] | Potency [13] | Potency [14] | Potency [15] | Potency [16] | Potency [17] | Potency [18] | Potency [19] | Potency [20]

O=C(O)/C=C/c1ccc(/C=C/C(=O)O)cc1
inactive: Potency [1] | Potency [2] | Potency [3] | outcome [4] | outcome [5] | Potency [6] | Potency [7] | Potency [8] | Potency [9] | Potency [10] | Potency [11] | Potency [12] | Potency [13] | Potency [14] | Potency [15] | Potency [16] | Potency [17] | Potency [18] | Potency [19] | Potency [20]

C=C1C[C@@]23CC[C@H]4[C@@](C)(CCC[C@@]4(C)C(=O)O[C@@H]4O[C@H](CO)[C@@H](O)[C@H](O)[C@H]4O)[C@@H]2CC[C@]1(O[C@@H]1O[C@H](CO)[C@@H](O)[C@H](O[C@@H]2O[C@H](CO)[C@@H](O)[C@H](O)[C@H]2O)[C@H]1O[C@@H]1O[C@H](CO)[C@@H](O)[C@H](O)[C@H]1O)C3
inactive: Potency [1] | Potency [2] | Potency [3] | outcome [4] | outcome [5] | Potency [6] | Potency [7] | Potency [8] | Potency [9] | Potency [10] | Potency [11] | Potency [12] | Potency [13] | Potency [14] | Potency [15] | Potency [16] | Potency [17] | Potency [18] | Potency [19] | Potency [20]

CC(NC(CCc1ccccc1)C(=O)O)C(=O)N1C(=O)N(C)CC1C(=O)O (centres undefined)
inactive: Potency [1] | Potency [2] | Potency [3] | outcome [4] | outcome [5] | Potency [6] | Potency [7] | Potency [8] | Potency [9] | Potency [10] | Potency [11] | Potency [12] | Potency [13] | Potency [14] | Potency [15] | Potency [16] | Potency [17] | Potency [18] | Potency [19] | Potency [20]

Cc1cc(C)c(C=O)c(C)c1
inactive: Potency [1] | Potency [2] | Potency [3] | outcome [4] | outcome [5] | Potency [6] | Potency [7] | Potency [8] | Potency [9] | Potency [10] | Potency [11] | Potency [12] | Potency [13] | Potency [14] | Potency [15] | Potency [16] | Potency [17] | Potency [18] | Potency [19] | Potency [20]

[O]=[Mo](=[O])=[O]
inactive: activity change, negative = cytotoxicity [1] 1.36% [at 19 µM] | activity, positive = activation [2] -5.06% [at 19 µM] | activity change [3] -0.246% [at 11.8 µM, hits give high values] | activation [4] -1.57% [at 15.8 µM] | activation [5] -0.132% [at 11.8 µM] | activation [6] -1.11% [at 13.5 µM] | activation [7] -0.845% [at 13.6 µM] | activity change, negative = cytotoxicity [8] 2.49% [at 13.5 µM] | activity change, negative = cytotoxicity [9] 5.17% [at 13.5 µM] | activity change, negative = cytotoxicity [10] 14.2% [at 13.5 µM] | activation [11] -2.07% [at 13.5 µM] | activity, negative = inhibition [12] -16.5% [at 12.7 µM] | activation [13] 4.75% [at 15.9 µM] | activity, negative = inhibition [14] 1.32% [at 12.6 µM] | activation [15] 0.586% [at 15.8 µM] | activation [16] 0.435% [at 19 µM] | activity change, negative = inhibition [17] 1.4% [at 18.9 µM] | activity change, negative = inhibition [18] -19.7% [at 19 µM] | activation [19] -0.0356% [at 19 µM] | activity change, negative = inhibition [20] -0.307% [at 18.9 µM]

C=C(C)CCO
inactive: Potency [1] | Potency [2] | Potency [3] | outcome [4] | outcome [5] | Potency [6] | Potency [7] | Potency [8] | Potency [9] | Potency [10] | Potency [11] | Potency [12] | Potency [13] | Potency [14] | Potency [15] | Potency [16] | Potency [17] | Potency [18] | Potency [19] | Potency [20]

BrCCCCCBr
inactive: Potency [1] | Potency [2] | Potency [3] | outcome [4] | outcome [5] | Potency [6] | Potency [7] | Potency [8] | Potency [9] | Potency [10] | Potency [11] | Potency [12] | Potency [13] | Potency [14] | Potency [15] | Potency [16] | Potency [17] | Potency [18] | Potency [19] | Potency [20]

CC(C)(C)C(=O)CC(=O)C(C)(C)C
inactive: Potency [1] | Potency [2] | Potency [3] | outcome [4] | outcome [5] | Potency [6] | Potency [7] | Potency [8] | Potency [9] | Potency [10] | Potency [11] | Potency [12] | Potency [13] | Potency [14] | Potency [15] | Potency [16] | Potency [17] | Potency [18] | Potency [19] | Potency [20]
